Measured values published in the supplement of paper PMC3545927.
The list shows a part of the results. No count for the full screen is at hand.

B1: HC2253 (peptide)
chain: CAEVVTSTWRAGNASASA
B2: HC41 (peptide)
chain: CATTPASGSWAGNASASA
B3: HC1811 (peptide)
chain: CADDMEECSQAGNASASA
B4: FS-1970 (peptide)
chain: CARRRRDATRAGNASASA
B5: FS-2793 (peptide)
chain: CARRRRQAERAGNASASA
B6: FS-2790 (peptide)
chain: CARRRRKKARAGNASASA
B7: HC867 (peptide)
chain: CANAVAYYRGAGNASASA
B8: FS-1637 (peptide)
chain: CAKRERNKRSAGNASASA
B9: FS-2534 (peptide)
chain: CARVRKSLKKAGNASASA
B10: FS-1978 (peptide)
chain: CARVRRNAKKAGNASASA
B11: FS-1275 (peptide)
chain: CARVRRNKRSAGNASASA
B12: FS-1527 (peptide)
chain: CAGPVRLKKKAGNASASA
B13: FS-2783 (peptide)
chain: CARRRKSLKTAGNASASA
B14: FS-1802 (peptide)
chain: CARVRKSKGKAGNASASA
B15: HC885 (peptide)
chain: CADSVIDCNTAGNASASA
B16: HC1511 (peptide)
chain: CAASGVLTTSAGNASASA
B17: HC1769 (peptide)
chain: CAMEECSQHYAGNASASA
B18: HC1617 (peptide)
chain: CAGVPPLRAWAGNASASA
B19: HC1548 (peptide)
chain: CAQPEYDLELAGNASASA
B20: FS-2563 (peptide)
chain: CARKPRPLDPAGNASASA
B21: FS-2695 (peptide)
chain: CARKPRDYTIAGNASASA
B22: HC1436 (peptide)
chain: CAVTPIDTTIAGNASASA
B23: FS-2980 (peptide)
chain: CARKSRDMEIAGNASASA
B24: FS-2038 (peptide)
chain: CARKPRDLELAGNASASA
B25: HC1058 (peptide)
chain: CAAAVTSPLTAGNASASA
B26: HC258 (peptide)
chain: CARNSTGLYHAGNASASA
B27: HC325 (peptide)
chain: CATTALVMAQAGNASASA

Molecular target: furin, P09958
Experiment: furin cleavage Z-score vs untreated control; higher = more cleavage, active = 3.5 or more, inactive = 1 or less, 8 variable residues between constant flanks
Procedure, shortened: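 Sequencing of released DNA, tagged with adapters by PCR, gave read counts used as abundance. That DNA was freed when purified furin cut N-terminally bead-bound 8-mer peptides fused to a cDNA oligonucleotide, in 0.01 ml reactions at 1:10 enzyme:substrate in 50 mM HEPES pH 7.5 with CaCl2 and NaCl, lasting 7.5, 15 or 30 min. The cleavage Z-score was the lowess-adjusted log count versus furin-free reactions, scaled by median absolute deviation.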

Sequence of furin, P09958 (P09958 whole entry): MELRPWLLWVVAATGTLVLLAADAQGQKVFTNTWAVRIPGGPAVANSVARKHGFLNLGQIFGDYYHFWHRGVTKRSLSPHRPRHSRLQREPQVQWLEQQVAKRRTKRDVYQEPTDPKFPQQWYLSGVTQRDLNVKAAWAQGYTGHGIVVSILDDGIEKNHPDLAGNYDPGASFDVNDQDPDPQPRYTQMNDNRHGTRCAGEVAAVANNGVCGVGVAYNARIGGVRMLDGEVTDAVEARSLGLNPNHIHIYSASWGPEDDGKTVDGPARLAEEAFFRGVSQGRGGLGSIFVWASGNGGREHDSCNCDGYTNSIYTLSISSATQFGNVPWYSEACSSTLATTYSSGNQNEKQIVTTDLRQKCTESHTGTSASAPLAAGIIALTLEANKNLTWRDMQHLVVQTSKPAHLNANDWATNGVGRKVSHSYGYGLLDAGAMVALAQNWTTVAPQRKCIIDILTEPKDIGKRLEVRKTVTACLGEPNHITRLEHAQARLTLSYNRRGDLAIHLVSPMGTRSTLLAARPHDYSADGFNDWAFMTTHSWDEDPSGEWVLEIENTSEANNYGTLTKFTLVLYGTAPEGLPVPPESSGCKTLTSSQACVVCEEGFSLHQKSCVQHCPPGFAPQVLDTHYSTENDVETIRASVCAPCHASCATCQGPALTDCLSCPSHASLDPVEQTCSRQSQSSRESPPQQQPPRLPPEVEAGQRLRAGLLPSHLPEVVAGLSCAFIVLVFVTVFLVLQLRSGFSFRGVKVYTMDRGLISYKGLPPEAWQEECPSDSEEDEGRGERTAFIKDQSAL

| Sequence | furin cleavage Z-score (7.5 min) | furin cleavage Z-score (15 min) | furin cleavage Z-score (30 min) |
| --- | --- | --- | --- |
| B1 | 0.989 (inactive) | 0.48 (inactive) | 1.66 |
| B2 | -0.916 (inactive) | -1.61 (inactive) | -1.23 (inactive) |
| B3 | 0.222 (inactive) | -0.945 (inactive) | -0.707 (inactive) |
| B4 | 13.2 (active) | 14.6 (active) | 10 (active) |
| B5 | 10.1 (active) | 11.9 (active) | 8.27 (active) |
| B6 | 1.33 | 1.06 | 0.0674 (inactive) |
| B7 | -0.298 (inactive) | 0.148 (inactive) | 1.73 |
| B8 | 12.5 (active) | 14.4 (active) | 10.7 (active) |
| B9 | 0.916 (inactive) | 3.69 (active) | 5.83 (active) |
| B10 | 6.72 (active) | 5.97 (active) | 7.62 (active) |
| B11 | 11.3 (active) | 10.9 (active) | 9.58 (active) |
| B12 | -0.8 (inactive) | -1.68 (inactive) | -0.907 (inactive) |
| B13 | 0.0718 (inactive) | 1.16 | 2.47 |
| B14 | 0.157 (inactive) | -1.05 (inactive) | 0.116 (inactive) |
| B15 | 0.968 (inactive) | 0.824 (inactive) | 1.02 |
| B16 | -1.03 (inactive) | -0.000581 (inactive) | -0.909 (inactive) |
| B17 | 0.65 (inactive) | 1.28 | 2.12 |
| B18 | 0.794 (inactive) | 0.986 (inactive) | 0.446 (inactive) |
| B19 | 1.74 | 0.744 (inactive) | 0.874 (inactive) |
| B20 | 1.12 | 0.612 (inactive) | 0.941 (inactive) |
| B21 | 0.48 (inactive) | 0.851 (inactive) | 3.93 (active) |
| B22 | -0.162 (inactive) | -2.25 (inactive) | -0.263 (inactive) |
| B23 | 0.641 (inactive) | -0.334 (inactive) | 1.3 |
| B24 | 8.14 (active) | 11 (active) | 10.9 (active) |
| B25 | 0.302 (inactive) | -1.38 (inactive) | -0.302 (inactive) |
| B26 | 0.587 (inactive) | -0.804 (inactive) | -0.846 (inactive) |
| B27 | 0.431 (inactive) | -0.525 (inactive) | -0.108 (inactive) |
